Results reported in PubChem BioAssay (NCI).
About 83,000 compounds went through this panel and 20% of them were active in at least one assay; those are over-represented in the sample as a whole.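 Note: values are percent growth. 100 is the growth of untreated cells, values between 100 and 0 indicate rising inhibition; between -100 and 0 indicates cell death.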 A number with no mark means an inactive call. Activity calls are given as the source filed them. How the source made its calls: active means growth percent below 10; inactive means the rest.

What was measured:
Assay in all cases: NCI-60 one-dose screen, 48 h (100 = growth as untreated, 0 = no growth, -100 = all killed)
Conditions in all cases: 10 µM
NCI-H23 lung = system: NCI-H23 lung
NCI-H226 lung = system: NCI-H226 lung
NCI-H460 lung = system: NCI-H460 lung
HOP-92 NSCLC = system: HOP-92 NSCLC
A549/ATCC NSCLC = system: A549/ATCC NSCLC
786-0 renal = system: 786-0 renal
COLO 205 colon = system: COLO 205 colon
NCI-H522 lung = system: NCI-H522 lung

Row | Compound | growth (NCI-H23 lung) | growth (NCI-H226 lung) | growth (NCI-H460 lung) | growth (HOP-92 NSCLC) | growth (A549/ATCC NSCLC) | growth (786-0 renal) | growth (COLO 205 colon) | growth (NCI-H522 lung)
1 | CCCCc1oc2ccccc2c1C(=O)c1cc(I)c(OCCN(CC)CC)c(I)c1 | -38.9% (active) | -36% (active) | -76.7% (active) | -68.7% (active) | 9.9% (active) | -90.5% (active) | -79.8% (active) | –
2 | CCc1cc(Cl)c(OC)c(C(=O)NCC2CCCN2CC)c1O (stereo unspecified) | 85.5% | 94.7% | 104% | 65.8% | 95.6% | 97.8% | 103% | –
3 | CC(=O)[C@@]12O[C@](C)(c3ccccc3)O[C@@H]1CC1C3CCC4=CC(=O)CC[C@]4(C)C3CC[C@@]12C (stereo partly specified) | 54.4% | 78.5% | 68.4% | 76.2% | 70.7% | 67.9% | 81.7% | –
4 | CCn1cc(CNc2ccc(C(=O)Nc3ccc4ccccc4c3)cc2)c(C)n1 | 52.9% | 51% | 62.9% | – | 63.4% | 75.3% | – | 74.7%
5 | CCCc1nc(C(C)(C)O)c(C(=O)O)n1Cc1ccc(-c2ccccc2-c2nn[nH]n2)cc1 | 103% | 103% | 105% | 91.7% | 99% | 104% | 111% | –
6 | C#C[C@]1(O)CCC2C3CCc4cc(OC5CCCC5)ccc4C3CC[C@@]21C (stereo partly specified) | 76.6% | 91.6% | 49.8% | 99.6% | 65.9% | 73.5% | 49.3% | –
7 | C=C(NC(=O)C(=C)NC(=O)c1csc(C2=NC3c4csc(n4)C4NC(=O)c5csc(n5)C(C(C)(O)C(C)O)NC(=O)C5CSC(=N5)C(=CC)NC(=O)C(C(C)O)NC(=O)c5csc(n5)C3(CC2)NC(=O)C(C)NC(=O)C(=C)NC(=O)C(C)NC(=O)C(C(C)CC)NC2C=Cc3c(C(C)O)cc(nc3C2O)C(=O)OC4C)n1)C(N)=O (stereo unspecified) | 43.2% | -59.6% (active) | 66.2% | 16.2% | 72.2% | 8.49% (active) | -14.3% (active) | –
8 | C[C@@H](O)[C@H]1C(=O)N2C(C(=O)O)=C(SCCN=CN)C[C@H]12 | -1.59% (active) | -34.7% (active) | 1.59% (active) | -8.43% (active) | -14.9% (active) | 8.8% (active) | -25.8% (active) | –
9 | O=C1Cc2cc(CCN3CCN(c4nsc5ccccc45)CC3)c(Cl)cc2N1 | 102% | 99.5% | 103% | 64.9% | 95.4% | 106% | 109% | –
10 | CN1CCN(c2cc3c(cc2F)c(=O)c(C(=O)O)cn3-c2ccc(F)cc2)CC1 | 95.8% | 100% | 98.5% | 118% | 102% | 97.6% | 107% | –
11 | CC(=O)O[C@@]12CO[C@@H]1C[C@H](O)[C@@]1(C)C(=O)[C@H](O)C3=C(C)[C@@H](OC(=O)[C@H](O)[C@@H](NC(=O)OC(C)(C)C)c4ccccc4)C[C@@](O)([C@@H](OC(=O)c4ccccc4)C12)C3(C)C (stereo partly specified) | 31.8% | 61.5% | 12.1% | 56.3% | 38.8% | 54% | 0.921% (active) | –
12 | CCC1NC(=O)c2cc(S(N)(=O)=O)c(Cl)cc2N1 (stereo unspecified) | 108% | 102% | 114% | 91.2% | 104% | 116% | 109% | –
13 | O=C1c2c(c3c4ccccc4n(CCCCCCN4CCOCC4)c3c3[nH]c4ccccc4c23)C(=O)N1O | 81.5% | 66.7% | 72.2% | – | 81.1% | 5.72% (active) | 36% | 67.3%
14 | C[C@]12CCC3c4ccc(O)cc4C[C@@H](CCCCCCCCCS(=O)CCCC(F)(F)C(F)(F)F)C3C1CC[C@@H]2O (stereo partly specified) | 84.8% | 94.2% | 67.7% | 78% | 67.9% | 96.1% | 93.7% | –
15 | C[N+]1(CCCCC[N+]2(C)CCCC2)CCCC1 | 105% | 83.8% | 94.7% | 74.6% | 76.2% | 118% | 122% | –
16 | CCN1CC(CCN2CCOCC2)C(C(c2ccccc2)c2ccccc2)C1=O (stereo unspecified) | 105% | 97.3% | 108% | 98.9% | 101% | 114% | 110% | –
17 | CCOC(=O)c1sc2ncnc(Nc3ccc4c(cnn4C(=O)Nc4ccc(C)c(Cl)c4)c3)c2c1C | 91.4% | 87.6% | 114% | – | 72.7% | 89.6% | 110% | 68.8%

Row | Compound | growth (NCI-H23 lung) | growth (NCI-H226 lung) | growth (NCI-H460 lung) | growth (HOP-92 NSCLC) | growth (A549/ATCC NSCLC) | growth (786-0 renal) | growth (COLO 205 colon) | growth (NCI-H522 lung)
18 | CN1CCN(C2=Nc3ccccc3Oc3ccc(Cl)cc32)CC1 | 105% | 111% | 105% | 80.4% | 94.8% | 87.4% | 96.9% | –
19 | Nc1nc(Cl)nc2c1ncn2C1O[C@H](CO)[C@@H](O)[C@@H]1F (stereo partly specified) | -9.12% (active) | 2.75% (active) | 3.27% (active) | 38.4% | 23.4% | -34.1% (active) | 37.6% | –
20 | COc1cc2c3c(n([C@H]4CCOC4)c(=O)c2cc1OC)-c1cc2c(cc1C3=O)OCO2 | 17.4% | 20.8% | 3.66% (active) | – | 32.5% | 10.6% | 35.8% | 15.8%
21 | Cc1cc(C(C#N)c2ccc(Cl)cc2)c(Cl)cc1NC(=O)c1cc(I)cc(I)c1O (stereo unspecified) | 10.4% | 45.4% | 24.1% | -12.1% (active) | 71.3% | 20.8% | 53.5% | –
22 | Cc1c2c[n+](C(C)C)ccc2c(C)c2c1[nH]c1ccccc12 | 6.42% (active) | 27.4% | 4.39% (active) | – | 20.4% | 27.7% | – | 2.71% (active)
23 | CC(C)Cc1ccc([C@H](C)C(=O)O)cc1 | 105% | 112% | 106% | 79% | 102% | 106% | 113% | –
24 | O=C(CCCCCCC(=O)Nc1ccccc1)NO | 3.33% (active) | 48.9% | 16.3% | -10.4% (active) | 7.25% (active) | 23.2% | -62.8% (active) | –
25 | COc1ccc2nc3cc(Cl)ccc3c(Nc3cc(CN4CCCC4)c(O)c(CN4CCCC4)c3)c2n1 | -29.4% (active) | -32.1% (active) | 4.16% (active) | -16.4% (active) | 9.53% (active) | 0.406% (active) | -48.5% (active) | –
26 | O=C(CCCCNC(=O)c1nc(-c2ccccc2)n(-c2ccccc2)n1)NO | 87% | 83.9% | 78.1% | – | 84.2% | 92% | 84.9% | 27.7%
27 | Cc1ccc(-n2c(C)nn3c(=O)c4c5c(sc4nc23)CN(C)CC5)cc1 | 97.4% | 98.3% | 109% | – | 73.7% | 86.3% | 103% | 71.5%
28 | OC[C@H]1OC([S-])[C@H](O)[C@@H](O)[C@@H]1O.[Au+] (stereo partly specified) | 77.2% | 103% | 110% | 75.6% | 95.7% | 87.3% | 114% | –
29 | COc1ccc(Cc2cnc(N)nc2N)cc1OC | 96.8% | 99.1% | 105% | 90.1% | 101% | 109% | 108% | –
30 | CCn1c2ccc(O)cc2c2c(C)c3c[n+](C)ccc3c(C)c21 | 19.2% | 26.1% | 7.28% (active) | – | 37.5% | 13.7% | 43.6% | -0.0478% (active)
31 | C[C@H]1[C@H](OC(=O)CCC(=O)O)O[C@@H]2O[C@]3(C)CC[C@H]4[C@H](C)CC[C@@H]1[C@@]24OO3 | 19.9% | 59.5% | 25.5% | 41.6% | 42% | 33.5% | -5.69% (active) | –
32 | O=S(=O)(NCCCNc1nccc(-c2cn(-c3ccccc3)nc2-c2ccc(Cl)c(O)c2)n1)c1ccccc1 | 78.5% | 76.3% | 46.3% | – | 37.3% | 68% | 69.4% | 65.6%
33 | COc1ccc(C(=O)CSc2nc(-c3cc(OC)ccc3OC)cc(-c3ccc(OC)cc3)c2C#N)cc1 | 91.6% | 88.4% | 127% | – | 78.6% | 94.4% | 98.8% | 81.6%
34 | COc1ccc(CCN2CCC(Nc3nc4ccccc4n3Cc3ccc(F)cc3)CC2)cc1 | 47.1% | 60% | 1.57% (active) | -20.1% (active) | 28.7% | -96.5% (active) | -65.7% (active) | –
